Results as given in PubChem BioAssay (NCI).
About 83,000 compounds went through this panel and 20% of them were active in at least one assay; those are over-represented in the sample as a whole.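 Each cell line was grown in a 96-well plate and treated with one concentration of compound for 48 hours. Values below 10 were considered active.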 Values without a mark were called inactive. Calls of active or inactive are those of the source.

Key:
Assay in all cases: NCI-60 one-dose screen, 48 h (100 = growth as untreated, 0 = no growth, -100 = all killed)
Conditions in all cases: 10 µM
SR leukemia = tested on: SR leukemia
RPMI-8226 leukemia = tested on: RPMI-8226 leukemia
OVCAR-8 ovarian = tested on: OVCAR-8 ovarian
OVCAR-5 ovarian = tested on: OVCAR-5 ovarian
OVCAR-4 ovarian = tested on: OVCAR-4 ovarian
SK-OV-3 ovarian = tested on: SK-OV-3 ovarian
IGROV1 ovarian = tested on: IGROV1 ovarian
OVCAR-3 ovarian = tested on: OVCAR-3 ovarian
HS 578T breast = tested on: HS 578T breast
NCI/ADR-RES ovarian = tested on: NCI/ADR-RES ovarian
T-47D breast = tested on: T-47D breast
BT-549 breast = tested on: BT-549 breast
MDA-MB-435 melanoma = tested on: MDA-MB-435 melanoma
SW-620 colon = tested on: SW-620 colon
MCF7 breast = tested on: MCF7 breast
HCT-116 colon = tested on: HCT-116 colon
HCC-2998 colon = tested on: HCC-2998 colon
KM12 colon = tested on: KM12 colon

Row | SMILES | growth (SR leukemia) | growth (RPMI-8226 leukemia) | growth (OVCAR-8 ovarian) | growth (OVCAR-5 ovarian) | growth (OVCAR-4 ovarian) | growth (SK-OV-3 ovarian) | growth (IGROV1 ovarian) | growth (OVCAR-3 ovarian) | growth (HS 578T breast) | growth (NCI/ADR-RES ovarian) | growth (T-47D breast) | growth (BT-549 breast) | growth (MDA-MB-435 melanoma) | growth (SW-620 colon) | growth (MCF7 breast) | growth (HCT-116 colon) | growth (HCC-2998 colon) | growth (KM12 colon)
1 | O=C(NCCCl)c1cc(Cl)cc(Cl)c1 | 103% | 102% | 102% | 107% | 95.1% | 103% | 106% | 114% | 103% | 105% | 93.6% | 105% | 99.9% | 112% | 96.2% | 110% | 102% | –
2 | COc1ccc(-c2nsc3c2NC(=O)CC3c2ccc(Cl)cc2)cc1 (stereo unspecified) | 67.8% | 72.2% | 90.2% | 100% | 99.8% | 86.9% | 77.6% | 93.2% | 95.3% | 81.1% | 69.1% | 73.5% | 81% | 103% | 88.4% | 85.8% | 93.2% | –
3 | COc1cccc2c1C(=O)c1c(O)c3c(c(O)c1C2=O)C[C@@](O)(C(=O)COC(=O)c1ccccc1)C[C@@H]3OC1CC(N)C(O)C(C)O1 (stereo partly specified) | -43.7% (active) | -66.4% (active) | -77.3% (active) | -94.9% (active) | -87.9% (active) | -72.8% (active) | -75.2% (active) | -93.6% (active) | -41.6% (active) | 22.5% | -71.7% (active) | -76.9% (active) | -97.7% (active) | -81.9% (active) | -66.2% (active) | -75% (active) | -93% (active) | -95.6% (active)
4 | COc1ccc2nc(C)cc(Nc3ccc(Cl)cc3)c2c1 | 113% | 102% | 101% | 101% | 90.5% | 105% | 98.2% | 105% | 112% | 102% | 102% | 103% | 108% | 106% | 89% | 101% | 107% | –
5 | N=C(N)c1ccc(-c2ccc(-c3cccs3)s2)nc1 | -9.12% (active) | -24.2% (active) | 55.7% | 62.5% | 34.7% | 63.4% | 70.4% | 38.6% | 80.1% | 84.8% | 43% | 91% | 44.5% | 22.4% | 17.8% | 18.5% | -52.7% (active) | –
6 | COc1ccc2nc(/C=C/c3ccc(N(C)C)cc3)sc2c1 | 86.1% | 104% | 115% | 97.4% | 107% | 197% | 82.5% | 103% | 102% | 93.1% | 300% | 104% | 90.3% | 93.6% | 96.6% | 105% | – | –
7 | COc1ccc2c(=O)cc(C(Cl)(Cl)Cl)oc2c1 | -25.6% (active) | -27.2% (active) | -1.14% (active) | 16.6% | -12.9% (active) | 9.34% (active) | -7.04% (active) | -19.7% (active) | -13.9% (active) | 10.3% | 4.96% (active) | -11.9% (active) | -81% (active) | -2.53% (active) | -9.4% (active) | 4.23% (active) | -30% (active) | –
8 | Cc1cc(Cl)ccc1Nc1nc(C(F)(F)F)ccc1C(=O)N/N=C/c1ccccc1Cl | 66% | 50.5% | 21.7% | 30.8% | 29.2% | 10.4% | 21.6% | 16.3% | 17.4% | 8.31% (active) | 22% | -12.1% (active) | 16.4% | 19.9% | 16.2% | 7.23% (active) | 16.7% | –
